What all share (test): log2 fold change, soluble protein after heating vs DMSO (PISA); higher = thermal stabilisation; K562 lysate, 10 uM; active = over 0.2 and 3.5 SD of the protein, either way, in both replicates (recomputed)
Compound in test [1]: COc1cc2nc(-c3cc(F)ccc3O)nc(N[C@@H]3CNC[C@H]3C(C)(C)O)c2cc1OC
Summed up: (§1)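 To prepare the extract, K562 pellets were dounce-homogenised in PBS pH 7.4 with 1 mM MgCl2, giving crude material at 1 mg/mL protein. This was treated with 10 μM compound for 30 min, then heated in aliquots for 3 min over 48°C-58°C before pooling and addition of NP-40 to 0.5% at 4°C. Centrifugation at 21,000xg for 90 min left soluble protein in the supernatant, which TMTpro 16plex LC-MS/MS quantified with equalised channel sums. Results are log-two fold changes in thermal stability compared with solvent controls, from duplicates.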

Compound in another test: CS(=O)(=O)CCNCc1ccc(-c2ccc3ncnc(Nc4ccc(OCc5cccc(F)c5)c(Cl)c4)c3c2)o1 [lapatinib]
Put shortly:
as §1

Compound in test [2]: CNC(=O)C1=CC=CC=C1NC2=NC(=NC=C2Cl)NC3=C(C=C(C=C3)N4CCOCC4)OC
Summed up:
as §1

Compound in another test: CNC(=O)c1ccc(Nc2ncc(C(F)(F)F)c(NCc3nccnc3N(C)S(C)(=O)=O)n2)cc1 [defactinib]
Summed up:
as §1

Compound in a further test: COc1cc(Nc2ncc3c(n2)-c2ccc(Cl)cc2C(c2c(F)cccc2OC)=NC3)ccc1C(=O)O [alisertib]
Put shortly:
as §1

Compound in a further test: COc1cc2ncnc(Nc3ccc(F)c(Cl)c3)c2cc1OCCCN1CCOCC1 [gefitinib]
Summed up: as §1

Compound in the next test: CN1CCc2c(c3ccccc3n2Cc2ccc(C(=O)NO)cc2)C1 [Tubastatin A]
Summed up: as §1

Compound in test [3]: CNc1nc(-c2ccc3c(N)n[nH]c3c2)cc(N2C[C@@H](C(=O)NC3CCCCC3)CC[C@H]2C)n1
Summed up:
as §1

Compound in a further test: CS(=O)(=O)N1CCN(Cc2cc3nc(-c4cccc5[nH]ncc45)nc(N4CCOCC4)c3s2)CC1 [pictilisib]
Summed up: as §1

Compound in a further test: C[C@@H](Oc1cc(-c2cnn(C3CCNCC3)c2)cnc1N)c1c(Cl)ccc(F)c1Cl [crizotinib]
Put shortly: as §1

Compound in the next test: C[C@H](Nc1ncnc2nc[nH]c12)c1cc2cccc(Cl)c2c(=O)n1-c1ccccc1 [duvelisib]
Put shortly:
as §1

Compound in the next test: Cc1ccc(-n2nc(C(C)(C)C)cc2NC(=O)Nc2ccc(OCCN3CCOCC3)c3ccccc23)cc1 [doramapimod]
Summed up: as §1

Compound in the next test: Cc1ccc(NC(=O)c2ccc(CN3CC[C@H](N(C)C)C3)c(C(F)(F)F)c2)cc1Nc1nccc(-c2cncnc2)n1 [bafetinib]
Put shortly:
as §1

Compound in a further test: COC(=O)N[C@@H](C)CNc1nccc(-c2cn(C(C)C)nc2-c2cc(Cl)cc(NS(C)(=O)=O)c2F)n1 [encorafenib]
Put shortly:
as §1

Compound in test [4]: COC(=O)[C@H](CCSC)NC(=O)C1=C(C=C(C=C1)NC[C@H](CS)N)C2=CC=CC=C2
Summed up:
as §1

Compound in a further test: Cc1cc(Nc2cc(N3CCN(C)CC3)nc(Sc3ccc(NC(=O)C4CC4)cc3)n2)n[nH]1 [tozasertib]
Summed up:
as §1

Compound in the next test: CN1CC[C@H](c2c(O)cc(O)c3c(=O)cc(-c4ccccc4Cl)oc23)[C@H](O)C1 [alvocidib]
Summed up:
as §1

Compound in test [5]: C[C@H](C1=CC=C(C=C1)C(=O)NC2=C3C=CNC3=NC=C2)N
Put shortly:
as §1

Compound in a further test: Cc1cc(Nc2cc(CN3CCOCC3)c3nc(C)c(Cc4ccc(Cl)cc4F)n3n2)n[nH]1 [gandotinib]
Put shortly:
as §1

Compound in test [6]: Cc1cccc(CC(=O)N2CCc3c2ccc(-c2cn(C)c4ncnc(N)c24)c3F)n1
Put shortly:
as §1

The full data set covers some 8,800 targets. This sample favours those with a hit. About 0.5% of all pairs of compound and target were hits. Unmarked numbers belong to inactive results.

Chain of UniProt Q9BW66 (Q9BW66 whole entry, looked up): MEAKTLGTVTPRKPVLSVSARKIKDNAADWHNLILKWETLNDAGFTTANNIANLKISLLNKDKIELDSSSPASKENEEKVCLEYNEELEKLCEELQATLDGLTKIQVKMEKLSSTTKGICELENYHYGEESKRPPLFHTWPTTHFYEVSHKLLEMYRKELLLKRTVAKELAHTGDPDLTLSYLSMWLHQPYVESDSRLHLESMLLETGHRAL
Chain of UniProt Q7Z460 (Q7Z460 whole entry, looked up): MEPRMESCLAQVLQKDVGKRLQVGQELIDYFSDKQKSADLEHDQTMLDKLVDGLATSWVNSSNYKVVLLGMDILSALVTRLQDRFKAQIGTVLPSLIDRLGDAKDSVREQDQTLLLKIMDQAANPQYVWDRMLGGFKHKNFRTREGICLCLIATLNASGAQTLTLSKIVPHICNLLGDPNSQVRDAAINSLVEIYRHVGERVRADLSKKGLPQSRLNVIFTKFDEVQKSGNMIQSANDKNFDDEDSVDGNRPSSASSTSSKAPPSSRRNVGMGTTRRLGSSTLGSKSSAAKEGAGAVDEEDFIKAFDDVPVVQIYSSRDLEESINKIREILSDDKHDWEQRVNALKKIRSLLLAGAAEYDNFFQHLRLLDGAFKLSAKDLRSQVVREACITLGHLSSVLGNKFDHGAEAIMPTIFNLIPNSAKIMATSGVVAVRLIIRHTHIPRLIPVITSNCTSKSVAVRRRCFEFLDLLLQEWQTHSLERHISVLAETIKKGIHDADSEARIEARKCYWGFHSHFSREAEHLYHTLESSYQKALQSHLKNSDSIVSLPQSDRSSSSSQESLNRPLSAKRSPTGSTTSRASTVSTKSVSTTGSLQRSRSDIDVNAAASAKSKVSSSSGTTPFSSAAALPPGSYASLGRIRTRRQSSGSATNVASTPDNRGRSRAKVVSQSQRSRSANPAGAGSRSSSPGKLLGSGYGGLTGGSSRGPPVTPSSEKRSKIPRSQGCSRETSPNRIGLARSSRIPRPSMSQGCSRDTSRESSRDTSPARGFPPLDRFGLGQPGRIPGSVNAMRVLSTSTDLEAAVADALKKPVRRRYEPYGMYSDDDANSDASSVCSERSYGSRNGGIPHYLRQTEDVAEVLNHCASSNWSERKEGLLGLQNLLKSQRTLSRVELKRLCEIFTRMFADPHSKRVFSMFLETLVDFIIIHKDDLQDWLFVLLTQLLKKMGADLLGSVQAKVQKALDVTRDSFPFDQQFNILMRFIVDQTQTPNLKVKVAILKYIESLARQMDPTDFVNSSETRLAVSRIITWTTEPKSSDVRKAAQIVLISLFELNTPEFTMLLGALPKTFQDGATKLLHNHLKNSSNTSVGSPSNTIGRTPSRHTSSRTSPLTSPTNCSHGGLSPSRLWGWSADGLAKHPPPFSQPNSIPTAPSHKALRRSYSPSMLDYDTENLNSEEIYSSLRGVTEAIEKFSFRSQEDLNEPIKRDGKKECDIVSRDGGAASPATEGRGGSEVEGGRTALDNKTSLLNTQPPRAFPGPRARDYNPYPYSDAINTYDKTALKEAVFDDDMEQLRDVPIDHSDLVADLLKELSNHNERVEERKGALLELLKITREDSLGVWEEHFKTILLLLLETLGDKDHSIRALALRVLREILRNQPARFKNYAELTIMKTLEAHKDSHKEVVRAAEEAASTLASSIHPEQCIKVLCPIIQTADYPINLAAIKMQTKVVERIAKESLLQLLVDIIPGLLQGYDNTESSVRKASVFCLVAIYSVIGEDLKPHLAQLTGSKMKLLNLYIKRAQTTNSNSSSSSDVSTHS
Chain of UniProt Q6UX07 (Q6UX07 whole entry, looked up): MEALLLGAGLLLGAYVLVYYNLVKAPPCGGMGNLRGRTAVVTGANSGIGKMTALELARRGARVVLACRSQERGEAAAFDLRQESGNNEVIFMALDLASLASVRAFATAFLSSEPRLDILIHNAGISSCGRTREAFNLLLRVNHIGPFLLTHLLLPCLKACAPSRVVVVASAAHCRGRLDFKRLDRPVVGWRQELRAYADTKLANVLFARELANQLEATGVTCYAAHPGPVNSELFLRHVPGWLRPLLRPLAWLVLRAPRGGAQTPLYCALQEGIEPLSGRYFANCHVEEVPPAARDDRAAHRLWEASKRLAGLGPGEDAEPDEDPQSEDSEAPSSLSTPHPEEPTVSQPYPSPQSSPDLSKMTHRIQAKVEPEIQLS
Chain of UniProt Q96SQ9 (Q96SQ9 whole entry, looked up): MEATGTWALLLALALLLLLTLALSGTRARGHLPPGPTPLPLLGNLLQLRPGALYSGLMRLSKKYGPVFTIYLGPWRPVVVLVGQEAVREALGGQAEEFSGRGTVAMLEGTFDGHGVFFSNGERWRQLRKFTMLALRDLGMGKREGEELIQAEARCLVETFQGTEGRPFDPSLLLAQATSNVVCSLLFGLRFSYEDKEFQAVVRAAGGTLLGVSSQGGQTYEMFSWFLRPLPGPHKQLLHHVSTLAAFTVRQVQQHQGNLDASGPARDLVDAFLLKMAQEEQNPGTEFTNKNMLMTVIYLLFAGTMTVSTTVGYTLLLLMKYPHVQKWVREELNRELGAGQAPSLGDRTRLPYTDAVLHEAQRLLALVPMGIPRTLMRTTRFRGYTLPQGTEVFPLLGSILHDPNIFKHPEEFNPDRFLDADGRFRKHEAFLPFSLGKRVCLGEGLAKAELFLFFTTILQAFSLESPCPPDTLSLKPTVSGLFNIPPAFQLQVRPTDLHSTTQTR
Chain of UniProt O95715 (O95715 whole entry, looked up): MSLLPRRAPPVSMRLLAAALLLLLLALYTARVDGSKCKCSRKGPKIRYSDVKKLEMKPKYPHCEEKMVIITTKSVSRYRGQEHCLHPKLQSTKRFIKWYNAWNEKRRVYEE
Chain of UniProt O14810 (O14810 whole entry, looked up): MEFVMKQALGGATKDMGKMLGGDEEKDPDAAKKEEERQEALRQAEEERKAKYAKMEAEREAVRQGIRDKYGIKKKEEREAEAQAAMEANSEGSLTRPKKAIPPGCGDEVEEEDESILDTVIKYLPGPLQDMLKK
Chain of UniProt Q9Y6M4 (Q9Y6M4 whole entry, looked up): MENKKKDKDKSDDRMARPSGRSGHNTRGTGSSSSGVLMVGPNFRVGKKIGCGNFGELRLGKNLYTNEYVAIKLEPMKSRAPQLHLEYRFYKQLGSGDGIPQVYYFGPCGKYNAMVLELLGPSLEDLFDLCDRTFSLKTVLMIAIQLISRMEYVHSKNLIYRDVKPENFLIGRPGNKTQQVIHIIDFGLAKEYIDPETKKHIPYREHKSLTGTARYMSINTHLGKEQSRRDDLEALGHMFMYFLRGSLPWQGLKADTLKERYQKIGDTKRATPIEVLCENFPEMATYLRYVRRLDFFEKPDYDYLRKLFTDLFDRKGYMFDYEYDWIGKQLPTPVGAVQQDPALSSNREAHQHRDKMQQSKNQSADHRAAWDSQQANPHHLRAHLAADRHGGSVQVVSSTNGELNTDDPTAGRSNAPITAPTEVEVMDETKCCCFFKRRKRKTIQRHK

With CSNK2A1, A0A2R8Y4D6, the log2 fold change is 0.06 in [1] and -0.132 with lapatinib.

Turning to CLASP1 isoform 4 (UniProt Q7Z460), the log2 fold change is 0.046 in [2], 0.223 with defactinib, 0.063 in the test with alisertib and 0.107 with gefitinib.

Consider DHRS13 (UniProt Q6UX07), for which the log2 fold change with Tubastatin A was -0.087; in [2] it was -0.083; in test [3], 0.004; with alisertib, -0.211; in test [1], -0.138; with gefitinib, 0.036. Further, the log2 fold change with lapatinib is 0.048; in the test with pictilisib, -0.052; in the test with crizotinib it was -0.048; with duvelisib it was 0.185; in the test with doramapimod it was 0.087; in the test with bafetinib it was -0.113.

In the case of CNOT2 (UniProt F8VRS8), in [2], the log2 fold change is 0.004.

CXCL14 (UniProt O95715): the log2 fold change was -0.235 with defactinib; -0.034 with encorafenib; 0.066 in test [4]; -0.083 in the test with pictilisib; -0.021 in the test with tozasertib; -0.649 with bafetinib.

On to CYP2S1 isoform 2 (UniProt Q96SQ9), for which the log2 fold change with Tubastatin A was 0.027; in test [2], -0.085; in the test with defactinib, -0.022; in [3] it was -0.151; with encorafenib it was 0.024; in test [4], 0. Further, the log2 fold change was -0.219 in test [1]; 0.316 in the test with lapatinib; 0.023 with crizotinib; -0.075 in the test with duvelisib; -0.023 with tozasertib; -0.057 with doramapimod.

Take CHMP4A (UniProt H0YIN6): the log2 fold change with alvocidib is -0.197; with Tubastatin A, 0.193; in test [3], 0.528; in [1], 0.104; with lapatinib it was -0.078; in the test with pictilisib it was -0.071. In addition, the log2 fold change in the test with crizotinib was -0.211; in test [5], -0.091; with duvelisib, 0; with gandotinib, 0.451; with doramapimod, -0.059; with bafetinib it was -0.098. Further, the log2 fold change in test [6] is 0.325.

As for CSNK1G3 isoform 4 (UniProt Q9Y6M4), the log2 fold change in test [1] is 0.53; with lapatinib, -0.035.

Regarding CINP isoform 3 (UniProt Q9BW66), the log2 fold change in the test with alvocidib is -0.056; with Tubastatin A, -0.107; with defactinib, -0.056; in test [3] it was 0.028; with encorafenib, 0.003; in [4] it was 0.062. The log2 fold change with alisertib was 0; in test [1], 0.064; in the test with gefitinib, -0.24; with lapatinib, -0.059; with pictilisib, 0.011; with crizotinib, -0.028. The log2 fold change in test [5] is -0.325 (active); with duvelisib, 0.062; with gandotinib it was 0.018; with tozasertib, 0.056; with doramapimod, 0.036; in the test with bafetinib it was -0.059. Moreover, the log2 fold change in [6] is 0.208.

On to CPLX1 (UniProt O14810), for which the log2 fold change in the test with Tubastatin A is 0.04; in the test with defactinib it was 0.144; in test [3], -0.127; with encorafenib, -0.017; in [4], -0.415; in [1] it was -0.005. Also, the log2 fold change with lapatinib is -0.095; with duvelisib, -0.001; with tozasertib, 0.167.

For the origin of these results see the supplement of paper PMC10849652.
